Sfp PPTase inh: inhibitors of Bacillus subtilis Sfp phosphopantetheinyl transferase | Q9F4F7 | Biochemical Sfp PPTase activity, qHTS | Potency, µM, for inactives: largest response in the series, negative = inhibition, most hits filed as inhibitors | 3.5% of 310,000 active | AID 1490;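 further: the enzyme is Sfp with the accession as filed and its product quenches rhodamine fluorescence; 0% = enzyme reaction without inhibitor and -100% = no enzyme wells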
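Compounds were incubated with enzyme (final 15 nM) for 15 min at room temperature before substrate addition started the reaction. Fluorescence at 525 nm excitation, 598 nm emission was recorded immediately and after 30 minutes.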
G9a block: inhibitors of human histone lysine methyltransferase G9a; Q96KQ7; G9a H3K9 monomethylation, AlphaScreen, 2 h; Potency, µM (top dose mostly 102 µM), for the others: at the top dose activity, negative = inhibition, most hits filed as inhibitors; 8.8% of 350,000 active; AID 504332; further: on the % scale 0 is the no-effect control and ±100 the full control effect; nearly all actives have a fitted effect of over 75% in size
Target sequence (Q96KQ7 913-1193 limits assumed): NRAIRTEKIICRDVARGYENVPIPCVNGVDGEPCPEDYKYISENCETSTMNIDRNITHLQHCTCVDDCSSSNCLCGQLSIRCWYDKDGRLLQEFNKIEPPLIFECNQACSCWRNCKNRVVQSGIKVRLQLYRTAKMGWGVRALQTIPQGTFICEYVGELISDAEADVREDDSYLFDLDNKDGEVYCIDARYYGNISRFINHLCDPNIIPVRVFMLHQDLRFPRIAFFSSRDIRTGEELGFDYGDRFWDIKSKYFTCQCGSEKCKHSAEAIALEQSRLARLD
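Compounds were preincubated with 20 nM G9a for 15 min, after which biotinylated H3K9 peptide (500 nM) and SAM (20 uM) started a 2 h room-temperature reaction. Monomethylated product was quantified by antibody-based AlphaScreen chemiluminescence.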
HP1b binding inh: inhibitors of HP1-beta chromodomain binding to methylated histone tails | P83916 | AlphaScreen HP1-beta / biotin-H3K9me3 peptide binding | Potency, µM (doses to about 114 µM), for inactives: at the highest dose activity change, negative = inhibition, usual class: inhibitors | 0.56% of 390,000 active | AID 540317; further: nearly all actives have a fitted effect of over 70% in size
Target sequence (P83916 whole entry, looked up): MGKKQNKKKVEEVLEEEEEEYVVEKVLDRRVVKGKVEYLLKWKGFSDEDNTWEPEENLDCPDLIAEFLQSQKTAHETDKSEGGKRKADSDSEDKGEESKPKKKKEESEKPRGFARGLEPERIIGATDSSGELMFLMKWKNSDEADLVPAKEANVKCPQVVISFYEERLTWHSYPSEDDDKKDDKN
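HP1-beta protein (50 nM final) preincubated 30 min at room temperature with biotinylated H3(1-18)K9me3 peptide (50 nM) in PBS pH 7.4, 0.01% Tween-20, then compound added for 30 min. AlphaScreen streptavidin donor/nickel chelate acceptor beads (10 ug/mL final), 30 min dark, luminescence read.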
BAZ2B block: blocks human BAZ2B. AlphaScreen BAZ2B-H3K14Ac peptide displacement. Potency, µM (titrated, usually from 114 µM), inactives show at the highest dose activity change, negative = inhibition, actives largely listed as inhibitors. Q9UIF8. 4.4% of 360,000 active; further: on the % scale 0 is the no-effect control and ±100 the full control effect; nearly all actives have a fitted effect of over 60% in size
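Complex of BAZ2B and biotin-H3K14Ac (50 nM apiece) forms over 30 min at RT, then faces library compounds up to 110 uM for another 30 min; AlphaScreen beads added, 20 min dark incubation, luminescence read.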
JMJD2A Tudor: inhibitors of human JMJD2A Tudor domain. O75164. AlphaScreen JMJD2A-Tudor / H3K4me3 peptide binding. Potency, µM (top dose mostly 114 µM), without a hit: at the top dose activity change, negative = inhibition, hits mostly inhibitors. 4.4% of 390,000 active; further: on the % scale 0 is the no-effect control and ±100 the full control effect; nearly all actives have a fitted effect of over 50% in size
* = called active by the depositor; u = inconclusive; x = not tested or not shown; [ ] = remark or other dose. This is a sample that favours compounds with a hit; in the whole collection about 12% have one here. The call rests on the fitted dose curve; in most records, active means well fitted curve in the direction sought with a large enough effect; inconclusive means small, poorly fitted or top-dose-only effect, or another doubt; inactive means no such curve, though single readings can be large; an effect the other way counts as inactive or inconclusive. Potency means the concentration at half of the fitted maximal effect.

SMILES	Sfp PPTase inh	G9a block	HP1b binding inh	BAZ2B block	JMJD2A Tudor
COCC(=O)N1CCC2(CCCN(c3cccc(-c4ccccc4)c3)C2)CC1	-22%	-3%[12.7 µM]	x	x	x
CN(C)c1ccc(C2C3C(=O)NC(=O)C3ON2c2ccc(Cl)cc2)cc1 (centres undefined)	-10%	u	-17%	50µM*	56µM*
Nc1cc([N+](=O)[O-])ccc1Nc1ccccc1	17%	40µM*	-33%	u	u
O=C(NN=C1CCCC1)c1ccc(O)cc1	5%	26%	53%	9%	5%
COc1ccc2c(c1)C(=O)C1NC(=O)NC(=O)C1(Br)N2 (centres undefined)	x	x	20%[57 µM]	x	-5%
COc1ccc(C(=O)CSc2nnc(-c3ccco3)n2C)cc1	-8%	-8%[59 µM]	32%	5%	-9%
Nc1cc(C(F)(F)F)ccc1Nc1ccccc1	7%	-51%	-15%	50µM*	-23%
CCOC(=O)c1sc(-n2[nH]c(C)cc2=O)nc1C	-5%	28µM*	36%	6%	-8%
CCCCCCCC/C=C\CCCCCCCC(=O)NC(C)C(=O)O (centres undefined)	8%	x	x	x	x
Cc1ccc(/C=C/C(=O)Nc2ccc(Cl)cc2Cl)cc1	x	0%[59 µM]	38%	0%	-16%
CC(Nc1nc(=S)nc(Nc2ccc(F)cc2)[nH]1)c1ccccc1 (centres undefined)	45µM*	x	-11%	-13%	-26%
NNC(=O)c1nnsc1-c1csnn1	x	x	22%	x	79µM*
Cc1cc2oc(C(=O)Nc3sc4c(c3C(=O)NCc3ccccc3)CCCC4)cc(=O)c2cc1C	x	-5%[59 µM]	9%	-1%	-14%
CC(=O)c1cccc(Nc2nc(=O)c3cccnc3s2)c1	19%	50µM*	26%	-5%	-9%
CCOc1ccccc1NC1(c2ccccc2)C(=O)c2ccccc2C1=O	x	11µM*	u	u	11µM*
CC(=O)c1cc(NC(=O)c2ccccc2)c(=O)oc1C	u	32µM*	u	-21%	-33%
O=C(NCCNC(=O)c1ccccc1O)c1ccccc1O	13%	-9%[0.501 µM]	29%	u	-21%
CN(C)c1ccc(C(=O)Nc2nc3c(s2)CCCC3)cc1	u	35µM*	u	u	79µM*
CCC(Sc1nc2c(sc3ccccc32)c(=O)n1CCCC(=O)NC1CCCC1)C(=O)Nc1cccc(OC)c1 (centres undefined)	x	19%[59 µM]	65%	27%	0%
COc1ccc(-c2csc(N3CCN(C(=O)c4ccco4)CC3)n2)cc1	-11%	45µM*	u	u	u
COC(=O)C(Cc1ccccc1)NS(=O)(=O)c1cc(Br)ccc1Br (centres undefined)	1%	x	39%	x	-5%
COC(=O)c1c(C)sc(-c2c(-c3cccc(Cl)c3)[nH]c3c2c(=O)[nH]c(=O)n3C)c1O	x	-7%[59 µM]	-3%	u	-30%
Cc1noc(NS(=O)(=O)c2ccc(N/C=C/C(=O)c3ccc4c(c3)OCO4)cc2)c1C	-3%	79µM*	12%	u	-21%
CC(=O)N1CCc2cc(C(=O)CN3CCCCC3)ccc21	-21%	50µM*	36%	3%	-26%
Cc1cc(F)ccc1NC(=O)CN1C(=O)CCc2cc(S(=O)(=O)N3CCOCC3)ccc21	x	6%[12.7 µM]	25%	-3%	2%
SMILES	Sfp PPTase inh	G9a block	HP1b binding inh	BAZ2B block	JMJD2A Tudor
c1cncc(-c2csc(NCc3ccco3)n2)c1	-1%	13%[12.7 µM]	0%	-38%	u
CCOc1ccccc1NC(=O)c1nc[nH]c1C(=O)Nc1ccccc1OCC	-7%	13µM*	-2%	56µM*	-20%
CCOc1ccc(N2C(=O)c3cccnc3C2Nc2ccc(F)cc2)cc1 (centres undefined)	-18%	56µM*	3%	36%	-27%
C#CCOC(=O)CCCNc1ccc([N+](=O)[O-])cc1[N+](=O)[O-]	7%	-23%[59 µM]	-22%	50µM*	56µM*
O=S(=O)(c1cccc(O)c1)N1CCN(S(=O)(=O)c2c(F)cccc2F)CC1	x	x	x	x	-21%
Cc1ccccc1N(C(=O)c1csnn1)C(C(=O)NC(C)(C)C)c1cccs1 (centres undefined)	10%	-30%	u	-27%	10µM*
CCOC(=O)c1sc(NC(=O)c2cc(CC)on2)c(C(=O)OCC)c1C	x	-3%[59 µM]	50%	3%	4%
O=C1CCCC2=C1C1O[C@](c3ccsc3)(Cc3c1ccc1ccccc31)O2	-17%	-22%[2.33 µM]	x	0%[22.9 µM]	x
COc1ccc(CNC(=O)c2ccc(N3CCCC3)c(NC(=O)NCc3ccc(C)cc3)c2)cc1	x	-6%[59 µM]	5%	-28%	-32%
CC1(C)CC(=O)C=C(N2CCNCC2)C1	23%	21%[59 µM]	7%	29%	-14%
Cc1ccc(OCCNCc2ccccc2)c(C)c1	u	14µM*	u	u	1µM*
COc1ccc(NC(=O)CN(C)S(=O)(=O)c2ccc(C)cc2)c([N+](=O)[O-])c1	32%	32µM*	12%	-6%	-13%
CCn1ccc2cc(S(=O)(=O)N3CCCN(C(=O)Nc4ccccc4C(F)(F)F)CC3)ccc21	x	5%[59 µM]	20%[57 µM]	-2%	-14%
COc1ccc(Cl)cc1NC(=O)COC(=O)CC(C)(C)CC1=NS(=O)(=O)c2ccccc2N1	x	9%[59 µM]	17%	-17%	-9%
Cc1cccc(-c2nnc(SCc3nc4ccccc4[nH]3)n2Cc2ccco2)c1	12%	50µM*	17%	-31%	-22%
CC(C)=NOCc1ccc(-c2cn([C@@H]3COC[C@@H]3O)nn2)cc1	14µM*	x	x	x	x
Fc1ccccc1OCCCCN1CCCCC1	-16%	50µM*	-12%	u	79µM*
CCc1ccc(C(=O)c2cn(CC(=O)Nc3ccc4c(c3)OCCO4)c3ccc(CC)cc3c2=O)cc1	x	-1%[59 µM]	43%	79µM*	2%
O=C1CCCC/C1=C/Nc1ccc(C(=O)O)cc1	2%	u	19%	4%	-8%
CCOc1ccc(NC(=O)C2CCCN(S(C)(=O)=O)C2)cc1 (centres undefined)	7%	38%	32%	5%	-8%
CCOC(=O)c1oc2ccccc2c1CN1CCN(C(=O)c2ccccc2)CC1	5%	-46%	28%	-5%	-15%
COc1cccc(C2CC(=O)Nc3c2c(=O)[nH]c2ncnn32)c1 (centres undefined)	2%	1%	25%	-4%	35µM*

Screening results as filed in PubChem BioAssay.
